Source: PubChem BioAssay
Bead autofluor: flagged as autofluorescent in microsphere protease counterscreen; 360,000 tested, 3.1% active; compound autofluorescence counterscreen, microsphere flow cytometry; hits give high values; fluorescence intensity (concentration not given with the values); in the data active = fluorescence intensity above about 16000; inconclusive = no clear call, values can overlap the other calls
Anthrax LF prot: Bacillus anthracis LF protease inhibitors, primary screen, biochemical, multiplex microsphere, MLPCN library. Lethal factor (Bacillus anthracis), P15917. multiplex microsphere protease cleavage assay. inhibition, % at 10 µM. 360,000 tested, 0.12% active. AID 588501, 2011; note: plate controls were buffer without enzyme for full effect and enzyme alone for no effect
BoNT-A LC inh2: BoNT/A light chain protease inhibitors, primary screen, biochemical, flow cytometry, MLPCN library | 360,000 tested, 0.17% active | Botulinum neurotoxin type A light chain protease (Clostridium botulinum A str. ATCC 3502) | AID 588499, 2011 | multiplex microsphere protease substrate cleavage | inhibition, % at 10 µM; note: plate controls were buffer without enzyme for full effect and enzyme alone for no effect
BoNT F protease: BoNT/F light chain protease inhibitors, primary screen, biochemical, flow cytometry, MLPCN library; Botulinum neurotoxin type F light chain protease (Clostridium botulinum); 360,000 tested, 0.22% active; AID 588497, 2011; Multiplex microsphere protease cleavage assay; inhibition, % at 10 µM; in the data active = inhibition above about 35%, passing the limit was not always enough; inconclusive = no clear call, values can overlap the other calls; note: plate controls were buffer without enzyme for full effect and enzyme alone for no effect
Numbers without * were called inactive; ? = inconclusive. Sampled rows, rich in hits. Any-hit rate of the full collection: about 3.5%. Cut-off read from the data, not from the text of the source, unless noted: active = inhibition above about 30%; inconclusive = no clear call, values can overlap the other calls; inactive = below that.

SMILES	Bead autofluor	Anthrax LF prot	BoNT-A LC inh2	BoNT F protease
COCCn1c(SCC(=O)Nc2cc(C)cc(C)c2)nc2ccccc2c1=O	2952	-5	1	21
COc1cc(OC)cc(C(=O)Nc2ccc(S(=O)(=O)N(C)C)cc2)c1	19847*	-2	1	-2
CCOC(=O)c1c(S(=O)(=O)N2CCCCCC2)c(C)n(C)c1C	5335	-1	0	2
CS(=O)(=O)N(CC(=O)N1CCOCC1)c1ccc2c(c1)OCO2	3082	0	0	-7
NNc1nc(-c2ccccc2)cc(-c2ccccc2O)n1	22292*	-4	?	-3
COc1ccc2[nH]c(=O)c(CN(C)C(=O)c3ccncc3)cc2c1	20262*	0	-2	-3
Cc1cc(C)n2nc(SCC(=O)N3CCCC3)nc2n1	3743	6	0	0
CCOC(=O)C1(S(=O)(=O)c2ccc(Cl)cc2)CCN(Cc2ccc(C)cc2)CC1	20535*	-9	0	-4
COC(=O)c1ccccc1NC(=O)N1CCN(C/C=C/c2ccccc2)CC1	20603*	-2	0	-2
C/C(=N\NC(=O)c1cccc(O)c1)c1ccc(NC(=O)Cc2ccccc2)cc1	5843	-2	0	-3
C[C@H](O)[C@@H]1CN2CCc3c([nH]c4ccccc34)[C@@H]2C[C@@H]1N(C)C(=S)NCCc1ccccc1	12944	-1	37*	-32
Nc1cn(C2OC(CO)C(O)C2O)c(=O)[nH]c1=O (stereo not drawn)	4263	-1	2	?
COc1ccc(Cl)cc1N/C(N)=N/c1nc(C)cc(=O)[nH]1	5041	-4	-1	-15
Cc1ccc(NS(=O)(=O)c2ccc(-n3cccn3)cc2)nc1	5060	0	0	-3
CCc1ccc(CCC(=O)Nc2nnc(CC)s2)o1	16177*	-2	0	2
CCOC(=O)C1=C(C)NC(=O)NC1c1cccc(OC)c1OCc1ccccc1Cl (stereo not drawn)	23671*	-3	?	-2
O=C(NNC(=O)c1ccccc1F)c1cccc(Cl)c1	25813*	0	-5	-6
CC1CCCC(NC(=O)c2cccc(S(=O)(=O)N3CCN(c4ccccc4)CC3)c2)C1C (stereo not drawn)	5771	-4	-2	-7
CCOC(=O)N1CCC(n2c(=S)[nH]c3cc(OCC)c(OCC)cc3c2=O)CC1	18805*	-5	?	9
CS(=O)(=O)Nc1ccc(OCc2ccccc2)cc1	24301*	0	-3	-5
COC(=O)Cc1c(C)nc2nc(NCc3c(F)cccc3Cl)[nH]n2c1=O	2820	1	0	1
CCOC(=O)c1c[nH]c2c3c(ccc2c1=O)CCCC3	21559*	2	-5	-8
Cc1ccc(C2CC(c3ccccc3C)n3nc(N)nc3N2)cc1 (stereo not drawn)	6185	-8	0	-2
Cc1ccc2cc(C#N)c(N3CCCN(C(=O)C4CCCO4)CC3)nc2c1C (stereo not drawn)	16171*	13	13	10
O=C(CN1CCCCCC1)Nc1ccccc1	4363	0	-1	2
SMILES	Bead autofluor	Anthrax LF prot	BoNT-A LC inh2	BoNT F protease
Cc1ccnc(NS(=O)(=O)c2ccc3ccccc3c2)n1	3676	-3	6	?
COc1ccc(NC(=O)COC(=O)c2ccc(OCc3c(C)noc3C)cc2)cc1OC	21341*	2	-1	-1
CC1(C2CCC3(C)OC3C2)CO1 (stereo not drawn)	4235	2	-1	-18
CN1CCN(S(=O)(=O)c2cccc([N+](=O)[O-])c2)CC1	20528*	-1	0	-1
Cc1cccc(NC(=O)C(C)Sc2ncnc3sccc23)c1 (stereo not drawn)	4263	0	0	2
CC(=O)c1ccc(NC(=O)c2cccs2)cc1	8908	1	0	-3
O=C(O)CCCCCN1C(=O)/C(=C\c2ccncc2)SC1=S	2532	0	0	0
O=c1oc(-c2cccs2)nc2c1cnn2-c1ccccc1	16820*	1	?	-5
N#CCCC(CCC#N)(CCC#N)c1cc[n+](CCc2ccccn2)cc1	4362	11	0	-9
CN(CC(=O)Nc1cccc(F)c1)C(=O)c1cccnc1Sc1ccc(Cl)cc1	5590	-3	2	-10
Cc1ccc(S(=O)(=O)N[C@@H](CC(C)C)C(=O)NCc2ccco2)cc1	23101*	0	?	-1
CCCC(=O)N1CCN(c2nc3ccccc3s2)CC1	4387	2	-2	0
